# According to the supplement of paper PMC7411054:
# Counter-ions that a name gives are not always drawn.
# What was measured:
# Details in all cases: treatment time: 24 h
# WPMY1-GM130-SQSTM1 [1] = assay: lowest phenotypically active concentration; higher = less potent
# In short: (§1)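 Cells from fifteen gene-edited reporter lines (A549, HepG2 and WPMY1) were treated for 24 h at 0.3, 1, 3 or 9 µM and imaged live, four wells per condition. Features were normalised per well to solvent control wells. A condition deviated if ≥3 of 4 wells passed the 95th percentile of control Euclidean distances and was reproducible if its median replicate Pearson correlation beat the 95th percentile of non-replicates; phenotypic activity needed both.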
# A549-ACTB-RAB5A = assay: phenotypically active (imaging signature differs from DMSO and reproducible) at any of 0.3-9 uM (binary (1 = active, 0 = inactive)); higher = active
# In short: as §1
# A549-CANX-COX4 = assay: as above
# In short: as §1
# A549-GM130-SQSTM1 = assay: as above
# In short: as §1
# A549-TP53BP1-CLTA = assay: as above
# In short: as §1
# A549-TUBA1B-RELA = assay: as above
# In short: as §1
# HepG2-ACTB-RAB5A = assay: as above
# In short: as §1
# HepG2-CANX-COX4 = assay: as above
# In short: as §1
# HepG2-GM130-SQSTM1 = assay: as above
# In short: as §1
# HepG2-TP53BP1-CLTA = assay: as above
# In short: as §1
# HepG2-TUBA1B-RELA [2] = assay: as above
# In short: as §1
# WPMY1-ACTB-RAB5A = assay: as above
# In short: as §1
# WPMY1-CANX-COX4 [3] = assay: as above
# In short: as §1
# WPMY1-GM130-SQSTM1 [4] = assay: as above
# In short: as §1
# WPMY1-TP53BP1-CLTA = assay: as above
# In short: as §1
# WPMY1-TUBA1B-RELA = assay: as above
# In short: as §1
# WPMY1-CANX-COX4 [5] = assay: lowest phenotypically active concentration; higher = less potent
# In short: as §1
# HepG2-TUBA1B-RELA [6] = assay: as above
# In short: as §1
Compound,lowest phenotypically active concentration (WPMY1-GM130-SQSTM1 [1]),phenotypically active (A549-ACTB-RAB5A),phenotypically active (A549-CANX-COX4),phenotypically active (A549-GM130-SQSTM1),phenotypically active (A549-TP53BP1-CLTA),phenotypically active (A549-TUBA1B-RELA),phenotypically active (HepG2-ACTB-RAB5A),phenotypically active (HepG2-CANX-COX4),phenotypically active (HepG2-GM130-SQSTM1),phenotypically active (HepG2-TP53BP1-CLTA),phenotypically active (HepG2-TUBA1B-RELA [2]),phenotypically active (WPMY1-ACTB-RAB5A),phenotypically active (WPMY1-CANX-COX4 [3]),phenotypically active (WPMY1-GM130-SQSTM1 [4]),phenotypically active (WPMY1-TP53BP1-CLTA),phenotypically active (WPMY1-TUBA1B-RELA),lowest phenotypically active concentration (WPMY1-CANX-COX4 [5]),lowest phenotypically active concentration (HepG2-TUBA1B-RELA [6])
O=[N+]([O-])c1cc(Cl)ccc1S(=O)(=O)c1ccccc1,9 µM,0 (inactive),0 (inactive),0 (inactive),0 (inactive),0 (inactive),0 (inactive),0 (inactive),1 (active),0 (inactive),0 (inactive),0 (inactive),0 (inactive),1 (active),0 (inactive),0 (inactive),–,–
CN/C(=C/[N+](=O)[O-])NCCSCc1csc(CN(C)C)n1 [nizatidine],–,0 (inactive),0 (inactive),0 (inactive),0 (inactive),0 (inactive),0 (inactive),0 (inactive),0 (inactive),1 (active),0 (inactive),0 (inactive),0 (inactive),0 (inactive),0 (inactive),0 (inactive),–,–
COc1ccc(Cn2ccc3ccc(C(=O)NO)cc32)cc1,3 µM,0 (inactive),0 (inactive),0 (inactive),0 (inactive),0 (inactive),0 (inactive),0 (inactive),0 (inactive),0 (inactive),0 (inactive),0 (inactive),0 (inactive),1 (active),0 (inactive),0 (inactive),–,–
Cc1ccc(C(=O)Oc2ccc(C(O)CNC(C)(C)C)cc2OC(=O)c2ccc(C)cc2)cc1 (stereo not given) [bitolterol],–,0 (inactive),0 (inactive),0 (inactive),0 (inactive),0 (inactive),0 (inactive),0 (inactive),0 (inactive),0 (inactive),0 (inactive),0 (inactive),1 (active),0 (inactive),0 (inactive),0 (inactive),9 µM,–
CCOc1ccc2nc(S(N)(=O)=O)sc2c1 [ethoxzolamide],–,0 (inactive),0 (inactive),0 (inactive),0 (inactive),0 (inactive),0 (inactive),0 (inactive),1 (active),0 (inactive),0 (inactive),0 (inactive),0 (inactive),0 (inactive),0 (inactive),0 (inactive),–,–
CCOC(=O)c1ccc(N2NC(=O)/C(=C/c3ccc([N+](=O)[O-])o3)C2=O)cc1,9 µM,0 (inactive),0 (inactive),0 (inactive),0 (inactive),0 (inactive),0 (inactive),0 (inactive),0 (inactive),0 (inactive),0 (inactive),0 (inactive),1 (active),1 (active),0 (inactive),0 (inactive),9 µM,–
CC(CCc1ccc(O)cc1)NCCc1ccc(O)c(O)c1 (stereo not given) [Dobutamine hydrochloride],3 µM,0 (inactive),0 (inactive),0 (inactive),0 (inactive),0 (inactive),0 (inactive),0 (inactive),0 (inactive),0 (inactive),0 (inactive),0 (inactive),0 (inactive),1 (active),0 (inactive),0 (inactive),–,–
Cc1cc2c(s1)Nc1ccccc1N=C2N1CCN(C)CC1 [Olanzapine],–,0 (inactive),0 (inactive),0 (inactive),0 (inactive),0 (inactive),0 (inactive),0 (inactive),0 (inactive),0 (inactive),1 (active),0 (inactive),0 (inactive),0 (inactive),0 (inactive),0 (inactive),–,9 µM
CN(C)CCCC1(c2ccc(F)cc2)OCc2cc(C#N)ccc21 (stereo not given) [citalopram],9 µM,0 (inactive),0 (inactive),0 (inactive),0 (inactive),0 (inactive),0 (inactive),0 (inactive),0 (inactive),0 (inactive),0 (inactive),0 (inactive),0 (inactive),1 (active),0 (inactive),0 (inactive),–,–
COc1ccc(-c2ccc3cc(C(=O)O)ccc3c2)cc1C12CC3CC(CC(C3)C1)C2 [Adapalene],1 µM,0 (inactive),0 (inactive),0 (inactive),0 (inactive),0 (inactive),0 (inactive),0 (inactive),0 (inactive),0 (inactive),0 (inactive),0 (inactive),0 (inactive),1 (active),0 (inactive),0 (inactive),–,–
O=C(Nc1ccccc1)N1CCC(Cc2cnc3ccccc3c2)CC1,–,0 (inactive),0 (inactive),0 (inactive),0 (inactive),0 (inactive),0 (inactive),0 (inactive),0 (inactive),1 (active),1 (active),0 (inactive),0 (inactive),0 (inactive),0 (inactive),0 (inactive),–,9 µM
